Inconclusive results are not listed. Where a call stands in place of a potency, no number is given. The source made the active and inactive calls. Calls come from the whole dose curve; as a rule, active = well fitted inhibition curve with a large enough effect; inconclusive = small, poorly fitted or top-dose-only effect; inactive = flat fitted curve, though single readings scatter.
Potency is the fitted concentration of half-maximal effect.

In the assay the test system is CP325. The experiment in a line: qHTS profiling for inhibitors of Plasmodium falciparum proliferation (AID 504749). Note: nearly all actives have a fitted effect of over 60% in size. Conditions: P. falciparum in erythrocytes, SYBR Green DNA, 72 h; series mostly up to 28.7 µM. The method in brief: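 P. falciparum-infected erythrocytes (0.3% parasitemia, 2.5% hematocrit final) were exposed to compounds for 72 h at 37 C in 5% CO2, then lysed with SYBR Green buffer overnight at room temperature; parasite DNA fluorescence was normalized to artemisinin and DMSO controls.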
(In general: Quantitative high-throughput screening tests each substance at several concentrations.)
On to `C#C[C@]1(O)CC[C@H]2[C@@H]3CCc4cc(OC)ccc4[C@H]3CC[C@@]21C`, for which the Potency result was “inactive”. To `CCCCNC(=O)NS(=O)(=O)c1ccc(N)cc1` belongs “inactive”. To `Nc1ccc(C(=O)NCC(=O)O)cc1` belongs “inactive”; to `OC1C(O)C(O)C(O)C(O)C1O` (stereo not given), “inactive”; to `O=S(=O)(O)c1ccc(O)cc1`, “inactive”. As for `COc1cc(C(=O)NCc2ccc(OCCN(C)C)cc2)cc(OC)c1OC`, the entry is “inactive”; as for `COc1cc(C)nc(-n2nc(C)cc2OC)n1`, “inactive”; as for `CC(=O)Oc1ccc(C)cc1`, “inactive”. Consider `CC(=O)NC(=O)c1ccccc1O`, for which the Potency entry is “inactive”. `FC(F)(F)C(F)(F)C(F)(F)C(F)(F)C(F)(F)C(F)(F)C(F)(F)C(F)(F)Br`: the Potency result was “inactive”. As to `c1ccc(-c2nc[nH]c2-c2ccccc2)cc1`, the Potency entry is “inactive”. For `CCNC(=O)NCc1cccc(Cl)c1`, the Potency result is “inactive”.

As to `O=C(O)Cc1csc(-c2ccc(Cl)cc2)n1`, the Potency entry is “inactive”. As for `Nc1nc(-c2ccccc2)c(Br)c(=O)[nH]1`, the entry is “inactive”. Take `O=c1[nH]c(=O)n([C@H]2C[C@H](O)[C@@H](CO)O2)cc1F`: the Potency entry is “inactive”. As for `CC(=O)Nc1ncc([N+](=O)[O-])s1`, the entry is “inactive”; as for `Cc1cccc(C)c1NC(=O)CN1CCCCCC1`, “inactive”. As for `CC[C@H](c1ccc(O)cc1)[C@@H](CC)c1ccc(O)cc1`, the entry is “inactive”; as for `Cc1c(-c2ccccc2)oc2c(C(=O)OCCN3CCCCC3)cccc2c1=O`, “inactive”.

Consider `CCCCCCCCCCCCCCCCO`, for which the Potency entry was “inactive”. As for `Oc1ccccc1C=NCc1ccccc1`, the entry is “inactive”; as for `CCN(CC)CCNC(=O)COc1ccc(OC)cc1`, “inactive”. As to `COc1cc(N)c(Cl)cc1C(=O)NC1CCN(Cc2ccccc2)CC1`, the Potency result is “inactive”. `Cc1cc(NS(=O)(=O)c2ccc(N)cc2)nc(C)n1`: the Potency entry is “inactive”.

On to `CC(=O)OC[C@H]1O[C@@H](n2ncc(=O)[nH]c2=O)[C@H](OC(C)=O)[C@@H]1OC(C)=O`, for which the Potency result is “inactive”.

With `CCOc1ccccc1OCCN[C@H](C)Cc1ccc(OC)c(S(N)(=O)=O)c1`, the Potency result is “inactive”.

Consider `O=C(NCCc1c[nH]c2ccccc12)c1cccnc1`, for which the Potency entry was “inactive”. To `Cc1ccccc1OCC(O)CO` (stereo not given) belongs “inactive”; to `Cc1cc(C)cc(OCC2CNC(=O)O2)c1` (stereo not given), “inactive”. In the case of `CCOc1cc(OCC)c(C(=O)CCC(=O)O)cc1OCC`, the Potency result was “inactive”. To `N#CCC(=O)NN` belongs “inactive”; to `O=C(O)C(Cc1cc(I)c(O)c(I)c1)c1ccccc1` (stereo not given), “inactive”; to `CCCCCCCC/C=C\CCCCCCCCN`, “inactive”. As for `CC1=C(C(=O)O)N2C(=O)[C@@H](NC(=O)[C@H](N)c3ccccc3)[C@H]2SC1`, the entry is “inactive”; as for `CCN(CC)CCNc1ccc(CO)c2sc3ccccc3c(=O)c12`, 4.78 µM (active). On to `Cl/C(=C\n1cncn1)c1ccc(Cl)cc1Cl`, for which the Potency entry is “inactive”. As for `CCCCCCCCCCCCCCCC(=O)O`, the entry is “inactive”; as for `CC(C)CCCC(C)N` (stereo not given), “inactive”. With `CCOC(=O)c1ccc(N)cc1`, the Potency result is “inactive”. As for `Cc1c[nH]c2ccccc12`, the entry is “inactive”.
